# Measurements as given in PubChem BioAssay (Tox21).
# Unmarked numbers belong to inactive results. Records with an inconclusive call do not appear. Entries that show only a call come without a potency. The source made the active and inactive calls. Unless noted, calls come from the whole dose curve; as a rule, active = well fitted curve in the direction sought with a large enough effect in the repeat runs; inconclusive = weak or mixed curves; inactive = no such curve, though single readings can be large; an effect the other way counts as inactive or inconclusive.
# Key:
# [1] = qHTS assay for small molecule agonists of the p53 signaling pathway (AID 651631; calls by dose curve; note: nearly all actives have a fitted effect of over 15% in size)
# Method in brief: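 HCT-116 p53RE-bla reporter line, 16 h compound treatment at 37 °C, then fluorescence after 2 h with B/G FRET substrate.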
# [2] = qHTS assay for small molecules that induce genotoxicity in human embryonic kidney cells expressing luciferase-tagged ATAD5 (AID 651632); note: nearly all actives have a fitted effect of over 15% in size
# Method in brief: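 Genotoxicity read-out via ATAD5-luciferase: HEK293T cells, 16 hr compound incubation at 37C, Amplite detection.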
# [3] = qHTS assay for small molecule agonists of the p53 signaling pathway - cell viability (AID 651633; calls by dose curve;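 note: p53RE-bla HCT reporter cells with a stable beta-lactamase p53 reporter; series mostly up to about 83 µM; nearly all actives have a fitted effect of over 30% in size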)
# Method in brief: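 p53RE-bla cells were treated with compound for 16 hours at 37 C. Cytotoxicity was then measured as CellTiter-Glo luminescence after 30 min at room temperature.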
# [4] = qHTS assay for small molecules that induce genotoxicity in human embryonic kidney cells expressing luciferase-tagged ATAD5 - cell viability (AID 651634; calls by dose curve; note: nearly all actives have a fitted effect of over 25% in size)
# Method in brief: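 Live-cell protease activity (CellTiter-Fluor, fluorescence) indicates viability. HEK293T cells with luciferase-tagged ATAD5; 15.5 hr compound treatment at 37C.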
# [5] = qHTS assay for small molecule disruptors of the mitochondrial membrane potential - cell viability (AID 720634; calls by dose curve;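 note: human HepG2 liver cancer cells; series mostly up to about 83 µM; nearly all actives have a fitted effect of over 20% in size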)
# Method in brief: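 Human hepatoma HepG2 cells were treated for 1 hr with test chemicals, then given m-MPI dye and CellTiter-Glo. Cell viability reflects luminescence proportional to cellular ATP.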
# [6] = qHTS assay for small molecule disruptors of the mitochondrial membrane potential (AID 720635); note: potency is the fitted concentration of half-maximal effect
# Method in brief: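 HepG2 cells exposed to compound 1 hr at 37C, then Mito-MPS dye 30 min. Ratio read of aggregate (540/590 nm) versus monomer (490/535 nm) fluorescence.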
# [7] = qHTS assay to test for compound auto fluorescence at 590 nm (red) in HepG2 cells (AID 720674)
# Method in brief: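 Fluorescence at 590 nm emission following 540 nm excitation was recorded from HepG2 wells one hour after compound transfer, with DMSO-only wells as vehicle and Rose Bengal sodium equivalency as the scale.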
# [8] = qHTS assay to test for compound auto fluorescence at 535 nm (green) in HepG2 cells (AID 720675)
# [9] = qHTS assay to test for compound auto fluorescence at 460 nm (blue) in HEK293 cells (AID 720678)
# Method in brief: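 Cells were seeded and left to adhere for 4-5 hr at 37C. Compounds were then pin-transferred. After an overnight incubation at 37C under 5% CO2, intrinsic fluorescence at 405/460 nm was measured and referenced to triamterene.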
# [10] = qHTS assay to test for compound auto fluorescence at 590 nm (red) in HEK293 cells (AID 720679)
# Method in brief: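 Each well held 2,000 HEK293 cells in medium containing 10% dialyzed FBS. Following 4-5 hr attachment at 37C, 23 nL test compound or DMSO was added; plates sat overnight, and red fluorescence (540/590nm) was recorded.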
# [11] = qHTS assay to test for compound auto fluorescence at 535 nm (green) in HEK293 cells (AID 720680)
# [12] = qHTS assay to test for compound auto fluorescence at 460 nm (blue) in HEK293 cell free culture (AID 720681)
# Method in brief: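 Compounds were added to cell-free DMEM with 10% FBS and fluorescence read directly. The blue channel used 405 nm excitation and 460 nm emission, with triamterene as the reference fluorophore.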
# [13] = qHTS assay to test for compound auto fluorescence at 535 nm (green) in HEK293 cell free culture (AID 720682)
# Method in brief: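 Steps: dispense DMEM/10% FBS into empty wells; pin in compound or DMSO; measure fluorescence at 485/535 nm. Values are fluorescein equivalents.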
# [14] = qHTS assay to test for compound auto fluorescence at 590 nm (red) in HEK293 cell free culture (AID 720683)
# Method in brief: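 Cell-free wells of DMEM with 10% FBS received compound, and intrinsic fluorescence was read at excitation/emission 540/590 nm. Values expressed as equivalence to Rose Bengal sodium.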
# [15] = qHTS assay to test for compound auto fluorescence at 590 nm (red) in HepG2 cell free culture (AID 720684)
# Method in brief: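 Compound was pinned into wells holding MEM with 10% FBS and no cells, and red fluorescence was read at Ex/Em 540/590 nm. Signal is expressed as auto fluorescence equivalency relative to Rose Bengal sodium.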
# [16] = qHTS assay to test for compound auto fluorescence at 535 nm (green) in HepG2 cell free culture (AID 720686)
# [17] = qHTS assay to test for compound auto fluorescence at 460 nm (blue) in HepG2 cells (AID 720687)
# Method in brief: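 HepG2 cells in MEM with 10% FBS, attached overnight at 37 C, were exposed to compound or DMSO for 1 hr at 37 C, 5% CO2. Blue fluorescence was read at 405/460 nm, with triamterene as reference fluorophore.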
# [18] = qHTS assay to test for compound auto fluorescence at 460 nm (blue) in HepG2 cell free culture (AID 720685)
# Method in brief: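 Compound (23 nL) or DMSO pinned into cell-free MEM with 10% FBS; blue fluorescence read at 405/460 nm excitation/emission, expressed as auto-fluorescence equivalency to triamterene.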
# [19] = target: Glucocorticoid receptor (Homo sapiens) (UniProt P04150); test: qHTS assay to identify small molecule antagonists of the glucocorticoid receptor (GR) signaling pathway (AID 720692; active = well fitted inhibition curve with a large enough effect in the signal ratio in the repeat runs, not every such curve was filed as active; the % refers to the signal ratio)
# Method in brief: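 Fluorescence from cleaved LiveBLAzer B/G FRET substrate reports GRE-driven beta-lactamase in HeLa cells; compounds are tested against 5 nM dexamethasone (final) over 18 h at 37 C, substrate incubation 2 h at room temperature.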
# [20] = target: Glucocorticoid receptor (Homo sapiens) (UniProt P04150); test: qHTS assay to identify small molecule agonists of the glucocorticoid receptor (GR) signaling pathway (AID 720691; active = well fitted activation curve with a large enough effect in the signal ratio in the repeat runs, not every such curve was filed as active; the % refers to the signal ratio)
# Method in brief: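 Beta-lactamase reporter activity, read as fluorescence intensity, was measured in GR-bla HeLa cells exposed to compounds for 18 h at 37 C and then loaded with LiveBLAzer B/G FRET substrate for 2 h at room temperature.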
# Sequence of Glucocorticoid receptor (Homo sapiens) (P04150 whole entry, looked up): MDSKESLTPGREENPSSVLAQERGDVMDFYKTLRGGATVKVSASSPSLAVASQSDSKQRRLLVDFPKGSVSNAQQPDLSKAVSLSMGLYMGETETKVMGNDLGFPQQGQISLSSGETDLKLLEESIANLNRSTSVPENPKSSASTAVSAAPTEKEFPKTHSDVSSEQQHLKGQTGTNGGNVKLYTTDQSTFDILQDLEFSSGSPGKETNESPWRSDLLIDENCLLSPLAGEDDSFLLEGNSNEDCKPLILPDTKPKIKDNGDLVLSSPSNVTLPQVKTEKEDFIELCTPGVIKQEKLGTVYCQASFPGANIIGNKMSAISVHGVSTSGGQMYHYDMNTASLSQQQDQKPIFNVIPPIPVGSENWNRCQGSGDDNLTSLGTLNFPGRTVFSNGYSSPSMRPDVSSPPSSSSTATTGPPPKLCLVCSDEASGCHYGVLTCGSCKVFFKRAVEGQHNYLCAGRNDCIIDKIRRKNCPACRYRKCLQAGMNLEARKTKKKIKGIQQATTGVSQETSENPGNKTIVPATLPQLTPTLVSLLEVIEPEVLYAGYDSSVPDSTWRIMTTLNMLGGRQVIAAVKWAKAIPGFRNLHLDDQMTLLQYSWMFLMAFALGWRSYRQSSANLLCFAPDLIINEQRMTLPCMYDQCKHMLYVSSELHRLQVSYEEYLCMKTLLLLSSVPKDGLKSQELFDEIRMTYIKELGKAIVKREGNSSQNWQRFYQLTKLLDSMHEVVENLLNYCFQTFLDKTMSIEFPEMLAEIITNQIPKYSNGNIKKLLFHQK
compound,measurement,setting,value
CCCCc1ccc(Cl)cc1,Potency,[1],inactive
same,Potency,[2],inactive
same,outcome,[3],inactive
same,outcome,[4],inactive
same,outcome,[5],inactive
same,Potency,[6],inactive
same,outcome,[7],inactive
same,outcome,[8],inactive
same,outcome,[9],inactive
same,outcome,[10],inactive
same,outcome,[11],inactive
same,outcome,[12],inactive
same,outcome,[13],inactive
same,outcome,[14],inactive
same,outcome,[15],inactive
same,outcome,[16],inactive
same,outcome,[17],inactive
C/C=C(\C)C(=O)OC/C=C(\C)CCC=C(C)C,Potency,[1],inactive
same,Potency,[2],inactive
same,outcome,[3],inactive
same,outcome,[4],inactive
same,outcome,[5],inactive
same,Potency,[6],inactive
same,outcome,[7],inactive
same,outcome,[8],inactive
same,outcome,[9],inactive
same,outcome,[10],inactive
same,outcome,[11],inactive
same,outcome,[12],inactive
same,outcome,[13],inactive
same,outcome,[15],inactive
same,outcome,[18],inactive
same,outcome,[16],inactive
same,outcome,[17],inactive
same,outcome,[19],inactive
NCC1CCC(C(=O)Oc2ccc(CCC(=O)O)cc2)CC1 (stereo not given),Potency,[1],inactive
same,Potency,[2],inactive
same,outcome,[3],inactive
same,outcome,[4],inactive
same,outcome,[5],inactive
same,Potency,[6],inactive
same,outcome,[7],inactive
same,outcome,[8],inactive
same,outcome,[9],inactive
same,outcome,[10],inactive
same,outcome,[11],inactive
same,outcome,[12],inactive
same,outcome,[13],inactive
same,outcome,[14],inactive
same,outcome,[15],inactive
same,outcome,[18],inactive
same,outcome,[16],inactive
same,outcome,[17],inactive
C[C@@H]1CC[C@@]2(OC1)O[C@H]1C[C@H]3[C@@H]4CC[C@H]5C[C@@H](O)CC[C@]5(C)[C@H]4CC(=O)[C@]3(C)[C@H]1[C@@H]2C,Potency,[1],inactive
same,Potency,[2],inactive
same,outcome,[3],inactive
same,outcome,[4],inactive
same,outcome,[5],inactive
same,Potency,[6],inactive
same,"fluorescence, relative to Rose Bengal",[7],-1.11% [at 18.6 µM]
same,"fluorescence, % of fluorescein control",[8],-0.248% [at 18.6 µM]
same,"fluorescence, % of triamterene",[9],0.0136% [at 18.6 µM]
same,"fluorescence, % of fluorescent control",[10],0.373% [at 18.6 µM]
same,"fluorescence, % of fluorescein",[11],-0.0442% [at 18.6 µM]
same,"fluorescence, % of fluorescent control",[12],0.012% [at 18.6 µM]
same,activity change,[13],-0.0372% [at 18.6 µM]
same,"fluorescence, % of fluorescent control",[14],0.195% [at 18.6 µM]
same,"fluorescence, % of Rose Bengal",[15],0.0999% [at 18.6 µM]
same,"fluorescence, % of fluorescent control",[18],0.0653% [at 18.6 µM]
same,"fluorescence, % of fluorescein control",[16],0.0232% [at 18.6 µM]
same,"fluorescence, % of fluorescent control",[17],-0.13% [at 18.6 µM]
Nc1cc(S(=O)(=O)O)ccc1O,Potency,[1],inactive
same,Potency,[2],inactive
same,outcome,[3],inactive
same,outcome,[4],inactive
same,outcome,[5],inactive
same,Potency,[6],inactive
same,outcome,[7],inactive
same,outcome,[8],inactive
same,outcome,[9],inactive
same,outcome,[10],inactive
same,outcome,[11],inactive
same,outcome,[12],inactive
same,outcome,[13],inactive
same,outcome,[14],inactive
same,outcome,[15],inactive
same,outcome,[18],inactive
same,outcome,[16],inactive
same,outcome,[17],inactive
same,Potency,[20],inactive
same,outcome,[19],inactive
OCCC(F)(F)C(F)(F)C(F)(F)C(F)(F)C(F)(F)C(F)(F)F,Potency,[1],inactive
same,Potency,[2],inactive
same,outcome,[3],inactive
same,outcome,[4],inactive
same,outcome,[5],inactive
same,Potency,[6],inactive
same,outcome,[7],inactive
same,outcome,[8],inactive
same,outcome,[9],inactive
same,outcome,[10],inactive
same,outcome,[11],inactive
same,outcome,[12],inactive
same,outcome,[13],inactive
same,outcome,[14],inactive
same,outcome,[15],inactive
same,outcome,[18],inactive
same,outcome,[16],inactive
same,outcome,[17],inactive
same,outcome,[19],inactive
Cc1nc2ccc(Cl)cc2[nH]1,Potency,[1],inactive
same,Potency,[2],inactive
same,outcome,[3],inactive
same,outcome,[4],inactive
same,outcome,[5],inactive
same,Potency,[6],inactive
same,outcome,[7],inactive
same,outcome,[8],inactive
same,outcome,[9],inactive
same,outcome,[10],inactive
same,outcome,[11],inactive
same,outcome,[12],inactive
same,outcome,[13],inactive
same,outcome,[14],inactive
same,outcome,[15],inactive
same,outcome,[18],inactive
same,outcome,[16],inactive
same,outcome,[17],inactive
same,Potency,[20],inactive
same,outcome,[19],inactive
C=CCOC(=O)CCCCCCCC,Potency,[1],inactive
same,Potency,[2],inactive
same,outcome,[3],inactive
same,outcome,[4],inactive
same,outcome,[5],inactive
same,Potency,[6],inactive
same,outcome,[7],inactive
same,outcome,[8],inactive
same,outcome,[9],inactive
same,outcome,[10],inactive
same,outcome,[11],inactive
same,outcome,[12],inactive
same,outcome,[13],inactive
same,outcome,[14],inactive
same,outcome,[15],inactive
same,outcome,[18],inactive
same,outcome,[16],inactive
same,outcome,[17],inactive
O=C(OOC(=O)c1ccccc1)c1ccccc1,Potency,[1],inactive
same,Potency,[2],inactive
same,outcome,[3],inactive
same,outcome,[4],inactive
same,outcome,[5],inactive
same,Potency,[6],inactive
same,outcome,[7],inactive
same,outcome,[8],inactive
same,outcome,[9],inactive
same,outcome,[10],inactive
same,outcome,[11],inactive
same,outcome,[12],inactive
same,outcome,[13],inactive
same,outcome,[14],inactive
same,outcome,[15],inactive
same,outcome,[18],inactive
same,outcome,[17],inactive
same,Potency,[20],inactive
same,outcome,[19],inactive
CCO[Si](CC(C)C)(OCC)OCC,Potency,[1],inactive
same,Potency,[2],inactive
same,outcome,[3],inactive
same,outcome,[4],inactive
same,outcome,[5],inactive
same,Potency,[6],27.3 µM (active)
same,outcome,[7],inactive
same,outcome,[8],inactive
same,outcome,[9],inactive
same,outcome,[10],inactive
same,outcome,[11],inactive
same,outcome,[12],inactive
same,outcome,[13],inactive
same,outcome,[14],inactive
same,outcome,[15],inactive
same,outcome,[18],inactive
same,outcome,[16],inactive
same,outcome,[17],inactive
same,Potency,[20],inactive
CCCCN=C(N)N=C(N)N,Potency,[1],inactive
same,Potency,[2],inactive
same,outcome,[3],inactive
same,outcome,[4],inactive
same,outcome,[5],inactive
same,Potency,[6],inactive
same,outcome,[7],inactive
same,outcome,[8],inactive
same,outcome,[9],inactive
same,outcome,[10],inactive
same,outcome,[11],inactive
same,outcome,[12],inactive
same,outcome,[13],inactive
same,outcome,[14],inactive
same,outcome,[15],inactive
same,outcome,[18],inactive
same,outcome,[16],inactive
same,outcome,[17],inactive
same,Potency,[20],inactive
same,outcome,[19],inactive
N[C@H]1C(O)O[C@H](CO)[C@@H](O)[C@@H]1O (stereo not given in full),Potency,[1],inactive
same,Potency,[2],inactive
same,outcome,[3],inactive
same,outcome,[4],inactive
same,outcome,[5],inactive
same,Potency,[6],inactive
same,outcome,[7],inactive
same,outcome,[8],inactive
same,outcome,[9],inactive
same,outcome,[10],inactive
same,outcome,[11],inactive
same,outcome,[12],inactive
same,outcome,[13],inactive
same,outcome,[14],inactive
same,outcome,[15],inactive
same,outcome,[16],inactive
same,outcome,[17],inactive
CC(C)CC(O)Cc1ccccc1 (stereo not given),Potency,[1],inactive
same,Potency,[2],inactive
same,outcome,[3],inactive
same,outcome,[4],inactive
same,outcome,[5],inactive
same,Potency,[6],inactive
same,outcome,[7],inactive
same,outcome,[8],inactive
same,outcome,[9],inactive
same,outcome,[10],inactive
same,outcome,[11],inactive
same,outcome,[12],inactive
same,outcome,[13],inactive
same,outcome,[15],inactive
same,outcome,[18],inactive
same,outcome,[17],inactive
COC(=O)/C=C(\C)CCC=C(C)C,Potency,[1],inactive
same,Potency,[2],inactive
same,outcome,[3],inactive
same,outcome,[4],inactive
same,outcome,[5],inactive
same,Potency,[6],inactive
same,outcome,[7],inactive
same,outcome,[8],inactive
same,outcome,[9],inactive
same,outcome,[10],inactive
same,outcome,[11],inactive
same,outcome,[12],inactive
same,outcome,[13],inactive
same,outcome,[15],inactive
same,outcome,[18],inactive
same,outcome,[17],inactive
